Hit rate of the full screen: of about 16,000 compounds, about 5,100 (32%) were called active. Not shown: some 25% with an inconclusive outcome. The call rests on the fitted dose curve; in most records, active means well fitted curve in the direction sought with a large enough effect; inconclusive means small, poorly fitted or top-dose-only effect, or effect the other way; inactive means no such curve, though single readings can be large or run the other way. The list shows a part of the results.
On the % scale 0 is the no-effect control and ±100 the full control effect.

In the assay the target is Cytochrome P450 3A4 (Homo sapiens) (UniProt P08684). Briefly: Cytochrome panel assay with activity outcomes. The conditions noted are these: recombinant CYP, pro-luciferin dealkylation, luminescence, p450-cyp3a4; series mostly up to 57.1 µM.
Cytochrome P450 3A4 (Homo sapiens), sequence (P08684 whole entry, looked up): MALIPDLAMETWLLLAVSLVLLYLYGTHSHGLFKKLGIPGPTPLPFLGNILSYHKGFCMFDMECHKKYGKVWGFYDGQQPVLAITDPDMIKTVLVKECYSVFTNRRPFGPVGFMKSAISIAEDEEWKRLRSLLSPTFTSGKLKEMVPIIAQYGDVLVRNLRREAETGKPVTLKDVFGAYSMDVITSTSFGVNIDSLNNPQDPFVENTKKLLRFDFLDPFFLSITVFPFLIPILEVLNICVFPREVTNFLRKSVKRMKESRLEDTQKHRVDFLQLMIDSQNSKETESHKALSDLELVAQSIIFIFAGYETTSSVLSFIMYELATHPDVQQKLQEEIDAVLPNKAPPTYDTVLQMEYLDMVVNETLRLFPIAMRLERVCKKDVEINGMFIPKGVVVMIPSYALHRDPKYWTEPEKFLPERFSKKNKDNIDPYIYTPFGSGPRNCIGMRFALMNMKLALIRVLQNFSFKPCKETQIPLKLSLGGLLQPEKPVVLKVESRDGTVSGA
For orientation: AC50 means the midpoint of the concentration-response curve, whichever way the signal moves. As for `COc1ccc2[nH]cc(CCNc3ncncc3-c3ccccc3CN(C)C)c2c1`, the AC50 is 0.631 µM (active). For the compound `COc1ccc(CCN2CC34C=CC(O3)C(C(=O)NCc3ccccc3)C4C2=O)cc1OC` (centres undefined), the AC50 is 2.82 µM (active). In the case of `O=C(c1ccccc1)c1ccc(OCCn2cnc3ccccc3c2=O)cc1`, the activity, negative = inhibition is 26.6% [at 2.29 µM] (inactive).

For `CCC[C@H]1C[C@H](C(=O)N[C@H]([C@@H]2O[C@H](SC)[C@@H](O)[C@H](O)[C@@H]2O)[C@H](C)O)N(C)C1`, the AC50 result is “inactive”. Consider `COc1ccc(-c2nc(-c3cccc(C)c3)nc(N3CCN(C)CC3)c2C#N)cc1`, for which the activity, negative = inhibition is -13.1% [at 2.29 µM] (inactive). For `Cn1c(-c2ccc(F)cc2)cnc1NCc1cccc(F)c1`, the AC50 was 8.91 µM (active). The same measure, in the same setting: under `COc1ccc(-n2c(=O)c(-c3ccc(Cl)cc3)nc3cnc(N4CCOCC4)nc32)cc1` stands “inactive”. `O=C(O)[C@@H]1[C@@H](C(=O)NCc2ccccn2)[C@@H]2C=C[C@@H]1O2`: the activity, negative = inhibition is -5.18% [at 11.4 µM] (inactive). On to `CCCC(=O)Nc1nnc(CCN2CCCCC2)s1`, for which the AC50 entry was “inactive”. For the compound `CC(=O)Nc1ccc(S(=O)(=O)c2ccc(N)cc2)cc1`, the activity, negative = inhibition was -19.3% [at 11.4 µM] (inactive). As for `COc1ccc(OC)c(S(=O)(=O)N2CCC(C(=O)Nc3ccc(C)c(C)c3)CC2)c1`, the AC50 is 5.01 µM (active). Turning to `Nc1cc2c(nc3c4ccccc4c(N)cc3[n+]2-c2cccc3ccccc23)c2ccccc12` (tested in a mixture with another compound), the activity, negative = inhibition was -29.5% [at 11.4 µM] (inactive). `O=C(NCc1cccs1)C1CCN(S(=O)(=O)c2cccc3nsnc23)CC1`: the half-maximal activity concentration (AC50) was 12.6 µM (active). Same read-out and setting: in the case of `COc1cccc(NC(=S)NN2CCN(C)CC2)c1` it was “inactive”; in that of `CNC(=S)Nc1ccc(Nc2ccccc2)cc1`, “inactive”; in that of `O=C(Oc1oc(-c2ccco2)nc1C=Nc1ccc(Cl)cc1)c1ccco1`, “inactive”.

For the compound `Cc1ccc(CS(=O)(=O)CCC(=O)NCCCN2CCCC2)cc1`, the AC50 was 28.2 µM (active). For the compound `COc1ccc(OC)c(/C=N/NC(=O)c2csc3ccccc23)c1`, the activity, negative = inhibition was 3.57% [at 2.29 µM] (inactive).

As for `Nc1nnc(C(c2ccccc2)c2ccccc2)s1`, the AC50 entry was “inactive”. Take `COc1ccc(NC(=O)N2CCCC2C(=O)Nc2ccccc2)cc1` (centres undefined): the AC50 entry was “inactive”. On the same count and under the same terms, under `COc1ccc(CCNC(=O)C2CCN(S(=O)(=O)c3cccc4nsnc34)CC2)cc1OC` stands 3.98 µM (active); under `Clc1ccc(/C=N/Nc2nnc(-c3ncc[nH]3)c3ccccc23)cc1`, 15.8 µM (active); under `CC(C)(C)NS(=O)(=O)c1ccc(NC(=O)c2cc(-c3ccccc3)nc3ccccc23)cc1`, “inactive”. Consider `O=c1c(-c2cc(F)cc(F)c2)nc2cnc(N3CCNCC3)nc2n1C1CC1`, for which the concentration at half-maximal activity (AC50) was 25.1 µM (active).

`CCCCCCCCC(=O)N/N=C/c1ccccn1`: the AC50 result is “inactive”. On to `CN(C)c1ccc(-c2cncnc2Nc2ccc(F)cc2)cc1`, for which the AC50 was 0.794 µM (active). In the case of `CC1(C)CCCN(C(=O)N2c3ccccc3Sc3ccccc32)C1`, the activity, negative = inhibition was -13% [at 2.29 µM] (inactive). As for `COc1ccc(N2CCC(CNC(=O)Nc3ccc(OC)cc3OC)C2)cc1` (centres undefined), the AC50 is 7.08 µM (active).

With `CCC(=O)Nc1ccc(C(=O)NNC(=O)c2cccs2)cc1`, the AC50 result was “inactive”.

For `COc1ccc2[nH]cc(CCNc3ncncc3-c3ccccc3C)c2c1`, the concentration at half-maximal activity (AC50) is 0.316 µM (active). With `O=C(Cc1ccccc1)N/N=C/c1ccccc1OCc1ccc(Cl)cc1`, the AC50 was 15.8 µM (active). For `O=C(Nc1cccc(NC(=O)c2ccccc2[N+](=O)[O-])n1)c1ccccc1[N+](=O)[O-]`, the AC50 is 10 µM (active). On to `OC[C@@H]1NC[C@@H](O)[C@@H](O)[C@H]1O`, for which the AC50 result is “inactive”. With `CC(C)Oc1ccc(C(=O)Nc2ccc(NC(=O)c3ccco3)c(Cl)c2)cc1`, the AC50 entry was “inactive”.

With `Cc1cccn2c(=O)c(C=NCc3ccco3)c(Nc3ccc(SC(F)F)cc3)nc12`, the AC50 entry is “inactive”. The same measure, in the same setting: in the case of `Cc1ccccc1-c1ccc2ncnc(NCc3cccs3)c2c1` it was 3.98 µM (active); in that of `CNc1cc(-c2ccccc2CN(C)C)ncn1`, “inactive”; in that of `CCOC(=O)C1=C(CN2c3ccccc3CC2C)NC(=O)NC1c1ccccc1` (centres undefined), 15.8 µM (active).

For the compound `CSc1nc2c(c(=O)[nH]1)C(c1ccncc1)C(C(=O)OC(C)C)=C(C)N2` (centres undefined), the concentration at half-maximal activity (AC50) was 1.26 µM (active). On to `C[C@@H](c1ccccc1)N1C(=O)[C@H]2[C@@H]3[C@H](O)C=CC(=O)[C@H]3CC[C@H]2C1=O`, for which the activity, negative = inhibition is -17.4% [at 11.4 µM] (inactive). On to `O=C(O)C1C2C=CC3(CN(Cc4ccccn4)C(=O)C13)O2` (centres undefined), for which the AC50 result is “inactive”. `COCCCNC(=O)c1c(N)n(/N=C/c2ccccn2)c2nc3ccccc3nc12`: the concentration at half-maximal activity (AC50) is 4.47 µM (active). As for `CC(C)NC(=O)N1CCC2(CC1)CCN(C(=O)c1cnccn1)CC2`, the AC50 entry was “inactive”. On the same count and under the same terms, under `CSc1nncn1/N=C/c1ccc2c(c1)OCO2` stands 8.91 µM (active); under `COC(=O)COc1cccc(NC(=O)c2ccc(C)cc2)c1`, 17.8 µM (active); under `O=C(Nc1ccccc1N1CCN(C(=O)c2ccc(Cl)cc2)CC1)c1cc(Br)ccc1Cl`, 3.98 µM (active). As for `CC(C)CN1CCC2(CC1)CCN(S(=O)(=O)c1ccccc1)CC2`, the AC50 result was “inactive”. With `Cc1nc2ccccn2c1C(=O)N/N=C/c1ccccc1[N+](=O)[O-]`, the AC50 was 12.6 µM (active).

`O=C(c1cnccn1)N1CCC2(CC1)CN(Cc1nccs1)C2`: the AC50 result is “inactive”. Same read-out and setting: under `Cc1ccccc1-c1cncnc1NC1CCNCC1` stands 15.8 µM (active); under `N#Cc1ccc(-c2ccc(F)cc2)nc1Oc1ccc(Cl)c(Cl)c1`, “inactive”. For the compound `N#CCCn1c(=O)c(-c2ccc(Cl)cc2)nc2cnc(N3CCOCC3)nc21`, the AC50 result is “inactive”.

On to `COc1cc(OC)c(C2N(c3cc(C)on3)C(=O)C3CCCN32)cc1OC` (centres undefined), for which the AC50 entry is “inactive”. On the same count and under the same terms, in the case of `Cc1cc(NC(=O)c2nn(C)c(C)c2[N+](=O)[O-])no1` it was “inactive”.

Regarding `NC(N)=NN=Cc1c(Cl)cccc1Cl`, the AC50 result was “inactive”. In the case of `Cc1ccc2c(c1)-c1c(cnn1CC(=O)O)CO2`, the AC50 result was “inactive”. `COc1ccc2cc3cc(C(=O)NCc4ccc5c(c4)OCO5)oc3nc2c1`: the half-maximal activity concentration (AC50) is 0.708 µM (active). As for `N=c1nc(N2CCCCC2)cc(N)n1O`, the AC50 entry was “inactive”. Still for that read-out and setting: in the case of `Cc1ccc(C)c(CN2C(=O)C3CCCN3c3ccc(S(=O)(=O)N4CCOCC4)cc32)c1` (centres undefined) it was 11.2 µM (active); in that of `COc1cccc(-c2cncnc2NC2CCNCC2)c1`, “inactive”. For the compound `c1ccc(Nc2ncnc3ccc(-c4ccoc4)cc23)cc1`, the concentration at half-maximal activity (AC50) was 15.8 µM (active). As for `COc1ccccc1-c1nccc(NCc2ccccc2)n1`, the concentration at half-maximal activity (AC50) is 15.8 µM (active). Consider `Cn1nc(-c2ccc(N3CCOCC3)c(NS(=O)(=O)c3ccc(Cl)cc3)c2)c2ccccc2c1=O`, for which the AC50 is 1.41 µM (active). Still for that read-out and setting: in the case of `CCC(=O)c1ccc(OCC(O)CN2CCCCC2)cc1` (centres undefined) it was “inactive”; in that of `COC(=O)[C@@]1(Cc2ccccc2)[C@H]2c3cc(C(=O)N4CCCC4)n(Cc4ccc(OC)c(OC)c4)c3C[C@H]2CN1C(=O)c1ccccc1`, 1.26 µM (active). In the case of `O=C(Cc1ccccc1I)Nc1ccccc1`, the AC50 entry was “inactive”. Take `Cc1ccc(S(=O)(=O)N2CCCC(C(=O)NCCCN3CCCCC3C)C2)cc1` (centres undefined): the AC50 is 14.1 µM (active). As for `Nc1ccc(S(=O)(=O)NC(=O)c2ccccc2)cc1`, the AC50 entry was “inactive”. Regarding `Nc1nc(=S)[nH]c2c1C1(CCCC1)Cc1ccccc1-2`, the AC50 is 20 µM (active). On to `O=C(Nc1ccc(Cl)cc1)c1cnc(-c2ccccc2)nc1-c1ccccc1`, for which the AC50 result is “inactive”.

For `C[C@H](C[C@H](N)C(=O)O)C(=O)O`, the AC50 entry is “inactive”. On to `COc1ccc2nc(C)cc(SCC(=O)Nc3c(C)cc(C)cc3C)c2c1`, for which the half-maximal activity concentration (AC50) was 2.51 µM (active). The same measure, in the same setting: under `O=C(Cn1nnc(-c2ccccc2)n1)OCc1ccccc1` stands “inactive”; under `COC(=O)CSc1cc(C(F)(F)F)nc(-c2ccccn2)n1`, “inactive”. Regarding `Cc1cc(C(=O)N/N=C/c2cccc([N+](=O)[O-])c2)c(C)o1`, the AC50 entry is “inactive”. With `CCc1nnc(NC(=O)c2c(C)nn(-c3ccccc3)c2Cl)s1`, the activity, negative = inhibition is 4.89% [at 2.29 µM] (inactive). Consider `COc1ccc(-c2coc3cc(OC)cc(O)c3c2=O)cc1`, for which the AC50 result was “inactive”. For the compound `O=C1OCCC1Sc1nnnn1-c1ccccc1` (centres undefined), the AC50 entry is “inactive”. For the compound `O=C(CCCn1cnc([N+](=O)[O-])n1)Nc1ccc(Cl)c(Cl)c1`, the concentration at half-maximal activity (AC50) is 14.1 µM (active).

For the compound `CC(=O)N1CCN(C(=O)CC2OC(=O)c3ccccc32)CC1` (centres undefined), the AC50 is 12.6 µM (active). On the same count and under the same terms, under `COc1cc(C(=O)NCC(c2cccnc2)N2CCN(C)CC2)cc(OC)c1OC` (centres undefined) stands “inactive”; under `COc1cccc(-c2cc(NCc3cnc(C)cn3)ncn2)c1`, 25.1 µM (active); under `Cc1ccc2nc(Cc3ccc(N)cc3)[nH]c2c1`, 1.78 µM (active). For `COc1ccccc1CCn1c(=O)c(-c2ccccc2)nc2cncnc21`, the AC50 is 3.98 µM (active). Regarding `COc1ccc(CNc2ccnc(-c3c(C)noc3C)n2)c(OC)c1`, the half-maximal activity concentration (AC50) was 2.51 µM (active).

As for `CCOC(=O)C1=C(C)Nc2ncnn2C1c1cccnc1` (centres undefined), the AC50 was 11.2 µM (active). With `COc1cc(CNCc2ccccn2)ccc1OCc1ccc(Cl)cc1Cl`, the half-maximal activity concentration (AC50) is 0.501 µM (active). Take `CCCCNC(=O)NS(=O)(=O)c1cnccc1Sc1ccc(Cl)cc1`: the activity, negative = inhibition is -25.5% [at 2.29 µM] (inactive). `Oc1ccc(OCc2ccccc2)cc1`: the AC50 entry was “inactive”.

With `O=C(CN(c1ccccc1)S(=O)(=O)c1ccccc1[N+](=O)[O-])NN=C1CCCCCCC1`, the AC50 result was “inactive”.

As for `Cc1ccc(C(=O)NCC2CCCO2)cc1N1CCCC1=O` (centres undefined), the AC50 result was “inactive”. Turning to `CN(C)CCNC(=O)c1cc(Br)ccc1Cl`, the AC50 entry was “inactive”. For `Cc1ccc2cc(C)c3nnc(SCC(=O)NCc4ccco4)n3c2c1`, the concentration at half-maximal activity (AC50) was 22.4 µM (active).

As to `COc1ccc(C)cc1NC(=O)CSc1nnc(-c2ccc(OC)c(OC)c2)n1N`, the AC50 is 7.94 µM (active). As to `CC(C)NC(=O)N1CCN(c2ccncc2S(=O)(=O)N2CCOCC2)CC1`, the activity, negative = inhibition was -21.8% [at 2.29 µM] (inactive). For `COc1cccc(-c2cncnc2NCc2ccccc2OC)c1`, the concentration at half-maximal activity (AC50) is 0.501 µM (active). Regarding `COC(=O)c1[nH]c2cccc(OC)c2c1NC(=O)CN(C)CC1OCCO1`, the AC50 result is “inactive”.

`COc1ccc(C)cc1NC(=O)CCC(=O)Nc1nnc(C(F)(F)F)s1`: the AC50 entry is “inactive”. For the compound `COc1ccccc1CNc1ccnc(-c2ccc(N(C)C)cc2)n1`, the AC50 is 7.94 µM (active).

Values taken from PubChem BioAssay AID1851 (National Center for Advancing Translational Sciences (NCATS), 2009).
